An excerpt weighted towards active compounds, which were near 2.2% of everything screened.
GalR3 antag = human GalR3 antagonism; O60755; HEK293 GalR3-CNG cAMP membrane potential fluorescence; galR3 body fused to GalR1 C-terminus; inhibition, % at 3 µM; actives 0.44% (n = 360,000); AID 651719;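 active = inhibition above the screen-wide average plus 3 SD, cut at about 13% in these data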;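 also: forskolin and galanin both at EC90 stimulate the cells; cAMP rise reported by CNG channel membrane potential dye signal; 0% = forskolin plus galanin with DMSO and 100% = forskolin alone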
Target sequence (O60755 1-299 limits assumed): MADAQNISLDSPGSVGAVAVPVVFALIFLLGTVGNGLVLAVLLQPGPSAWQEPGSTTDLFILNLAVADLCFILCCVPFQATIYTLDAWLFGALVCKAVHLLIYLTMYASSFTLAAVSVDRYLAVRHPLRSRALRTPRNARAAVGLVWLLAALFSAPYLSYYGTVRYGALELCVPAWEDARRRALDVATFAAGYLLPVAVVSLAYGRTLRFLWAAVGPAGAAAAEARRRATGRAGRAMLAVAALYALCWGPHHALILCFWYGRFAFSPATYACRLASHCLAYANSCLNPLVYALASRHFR
SMARCA2 activ = increases SMARCA2 function in MMTV reporter cells; MG213 cells, MMTV-luciferase reporter, dexamethasone, overnight; activation, % at 9.1 µM; actives 1% (n = 370,000); in the data active = activation above about 7.8%;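 also: 0% = vehicle wells and 100% = reference activator wells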
GAA850 FXN act = increases GAA850 frataxin promoter reporter activity; activation, % at 6 µM; HEK293 lucGAA850 FXN promoter luciferase reporter, 24 h; percent of 10 µM SAHA response; actives 0.56% (n = 360,000);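 active = activation above the average of all compounds screened plus 3 SD, cutoff fixed separately per campaign, cut at about 7.5% in these data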;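 also: 0% = DMSO wells and 100% = 10 µM SAHA wells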
Hsp70 act = Hsp70 transcriptional activation, primary screen. HeLa Hsp70 promoter luciferase reporter, luminescence; scaled: vehicle 0, proteasome-inhibitor control 100%. activation, % at 10 µM. actives 0.04% (n = 200,000). AID 1203;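 active = activation above the mean across all tested compounds plus 3 SD, cutoff set per campaign, cut at about 5.5% in these data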;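 also: 100% = MG132 at 30 µM as the positive control and 0% = DMSO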
HIF activator = HIF pathway transcriptional activation; activation, % at 7.5 µM (by protocol); U2OS HRE-luciferase reporter, luminescence; normalized: DMSO 0%, desferrioxamine 100%; actives 0.32% (n = 300,000); AID 1910;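 active = mean activation of at least 10% of the iron chelator positive control signal, with at least half of replicates also reaching 10%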
SMARCA2 conf = confirmation of SMARCA2 (BRM) function activators. shares compounds with SMARCA2 activ. MG213 cells, MMTV-luciferase with dexamethasone, luminescence, overnight; MG213 cells expressing E1A, Rb sequestered; DMSO wells 0%, reference activator 100%. activation, % at 9.1 µM. actives 30% (n = 3,500);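 active = activation above its plate's cutoff, the mean activation of tested wells plus 3 SD, cut at about 7.9% in these data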
GAL4-VP16 Luc = counter-screen for SMARCA2 activators: GAL4-VP16 luciferase reporter activation; shares compounds with SMARCA2 activ; HEK293 GAL4-VP16 pG5luc reporter, luciferase luminescence; scaled: DMSO wells 0%, SAHA wells 100%; activation, % at 9.1 µM; actives 41% (n = 3,500); AID 686939;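 active = activation above the solvent-only control well mean plus 3 SD, averaged across control plates, cut at about 5.2% in these data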
The depositor's hits bear a star; · = not tested or not shown.

SMILES | GalR3 antag | SMARCA2 activ | GAA850 FXN act | Hsp70 act | HIF activator | SMARCA2 conf | GAL4-VP16 Luc
CCOC(=O)N1CCN(S(=O)(=O)c2ccc(C(=O)Nc3sc4c(c3C#N)CCC4)cc2)CC1 | -7.8 | 10.9* | 3.2 | -0.4 | -0.3 | -2.2 | 0.6
COc1ccc(C2C(C(=O)N3CCOCC3)CC(=O)N2c2ccc(OC)cc2)cc1 (stereo not given) | · | -1.1 | · | · | · | · | ·
CC1CCN(Cc2nnnn2CCCC(=O)NCC(C)(C)N2CCOCC2)CC1 | -8.8 | 2.4 | -0.5 | · | -0.9 | · | ·
Cc1ccc(C(=O)OCc2cc(=O)n3ccsc3n2)s1 | -0.3 | -2.5 | -0.7 | · | · | · | ·
Cc1cccc(C(=O)N[C@H](C(=O)Nc2nnc(C3CC3)s2)C(C)C)c1 | -4.7 | -3.3 | 0.8 | -0.2 | -0.6 | · | ·
CCOC(=O)[C@@]12CCC3=C1N(CCC3)C(=O)[C@H](CC(=O)NCc1ccc(OC)c(OC)c1)C2 | · | -2.1 | · | · | · | · | ·
C/C(=N/OCc1ccc(Br)cc1)c1ccccn1 | -1.9 | 9.1* | 6.2 | 0.2 | 1.7 | 6.6 | 8.7*
CCn1cnc2sc(C(=O)Oc3cccc(C)c3)c(C)c2c1=O | -0.9 | 10.5* | 2.9 | -0.1 | 3.4 | 7.3 | 4.0
O=C(CN1CCCc2ccccc21)N/N=C/c1ccccc1 | -6.2 | 0.9 | 1.5 | -0.3 | 1.9 | · | ·
CC[C@H](C)[C@H](NS(=O)(=O)c1ccc(C)cc1)C(=O)N1CCC(C(=O)N[C@H](C(=O)O)C(C)C)CC1 | · | · | -1.2 | -0.3 | 0.1 | · | ·
CCOC(=O)c1cnc2c(ccc3ccccc32)c1NCCCN(C)C | -13.2 | 19.4* | 2.7 | · | 7.3 | 40.0* | 8.1*
COc1cccc(OCCn2cc(C(=O)c3ccco3)c3ccccc32)c1 | -4.0 | -2.3 | -0.2 | -0.6 | 0.6 | · | ·
CC(C)(C)SCCNC(=O)/C=C/c1ccccc1 | 0.8 | 8.1* | 1.3 | · | 1.6 | 5.8 | 4.9
COC(=O)[C@]12C[C@H](CC(=O)NCC34CC5CC(CC(C5)C3)C4)C(=O)N(CCC3=CCCCC3)C1=C[C@H](C1CCCC1)O[C@@H]2C | · | -1.2 | · | · | · | · | ·
Cc1cccc(C)c1NC(=O)C1C(c2ccc3c(c2)OCO3)=Nc2ccccc2N1C(=O)c1ccccn1 (stereo not given) | -7.3 | 8.1* | · | · | · | 4.2 | -0.1
COC(=O)[C@]12C[C@H](CC(=O)NCc3cccs3)C(=O)N(Cc3ccc(Cl)cc3Cl)C1=C[C@H](C(C)C)O[C@@H]2C1CC1 | · | -3.0 | · | · | · | · | ·
CN(C(=O)c1cc2sccc2n1C)C1CCCCC1 | -10.0 | 8.9* | 4.8 | 0.0 | 2.5 | 1.6 | 7.5*
CSc1oc(-c2ccco2)nc1S(=O)(=O)c1ccc(C)cc1 | -6.5 | 9.2* | 4.0 | · | -0.2 | 0.4 | 1.1
Cc1conc1NC(c1cccs1)c1ccc2cccnc2c1O (stereo not given) | · | · | · | -0.5 | 3.0 | · | ·
O=C(OCc1c(-c2ccccc2)ncc2ccccc12)N1CCOCC1 | 0.0 | 9.6* | 2.6 | · | · | 7.3 | 1.9
O=C(c1cc2cc(F)ccc2[nH]1)N1CCc2ccccc21 | -7.1 | 10.4* | 3.1 | · | 3.4 | 7.6 | 9.3*
C=CCNC(=O)C1CCN(c2cncnc2)CC1 | · | -4.4 | · | · | · | · | ·
Cc1cc2cc3c(cc2nc1SCC(=O)N1CCOCC1)OCO3 | -7.7 | 8.4* | 0.3 | · | 0.9 | 0.6 | -1.1
CCC[C@H](/C=C/C(=O)OC(C)(C)C)Sc1ccc(N)cc1 | · | -1.7 | · | · | · | · | ·
C#CCn1c2ccccc2c2nc3ccccc3nc21 | -11.4 | 9.3* | 6.2 | · | 0.9 | 5.4 | 3.3
Cc1ccc(C)c(OCCC(=O)OCC(=O)N2CCN(S(=O)(=O)c3ccc(Cl)cc3)CC2)c1 | -1.0 | 7.7 | 2.5 | · | -0.5 | · | ·
Cc1ccc(C(=O)/C=C/c2ccc3c(c2)OCO3)o1 | -7.8 | 10.9* | 1.9 | -0.1 | -0.4 | 9.4* | 2.2
CCN1CCN(c2ccc(S(=O)(=O)N3CCCCC3)cc2NC(=O)/C=C/c2ccc([N+](=O)[O-])cc2)CC1 | 1.4 | 14.8* | -2.1 | · | -1.6 | 23.1* | 0.3
O=C(c1ccccc1)N1CCC2CCN(CCc3ccccc3)CC21 (stereo not given) | -7.0 | -3.6 | · | · | · | · | ·

Bioassay records as filed in PubChem.
